Results filed as inconclusive are left out. A number with no mark means an inactive call. Active and inactive are the calls of the source. The call rests on the fitted dose curve; in most records, active means well fitted curve in the direction sought with a large enough effect; inconclusive means small, poorly fitted or top-dose-only effect, or another doubt; inactive means no such curve, though single readings can be large; an effect the other way counts as inactive or inconclusive.

This is an account of results in PubChem BioAssay (NCATS).

Test [1] relates to MCC-13. Kind of test: qHTS assay to identify novel small-molecules to repurpose for Merkel cell carcinoma treatment (AID 1296009). Further: nearly all actives have a fitted effect of over 60% in size. Conditions: MCC and control cell lines, CellTiter-Glo viability, 72 h; series mostly up to 46 µM. Summed up:
(§1)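 qHTS format: cells treated with library compounds in DMSO across 8 (NPC) or 11 (MIPE) concentrations. Readout after 72 hr at 37 degree celsius was CellTiter-Glo luminescence.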
Background: In qHTS, concentration-response curves come from the screen itself.

The test system of test [2] is MCC-26. The description is as above. As to conditions: MCC and control cell lines, CellTiter-Glo viability, 72 h; series mostly up to 46 µM. Summed up:
as §1
In general terms: Cellular ATP, detected with luciferase, serves as a proxy for viable cell number.

For test [3], the system named is MKL-2. The description is as above. As to conditions: MCC and control cell lines, CellTiter-Glo viability, 72 h; series mostly up to 46 µM. Summed up: as §1
The subject of test [4] is UISO. The description is as above. Conditions: MCC and control cell lines, CellTiter-Glo viability, 72 h; series mostly up to 46 µM. Summed up:
as §1

For test [5], the system named is WaGa. The description is as above. As to conditions: MCC and control cell lines, CellTiter-Glo viability, 72 h; series mostly up to 46 µM. Summed up: as §1
Test [6] concerns C33A. The experiment in a line: Primary qHTS to identify gynecologic anti-cancer compounds using libraries of approved drugs and bioactive compounds (AID 1345084). Further: nearly all actives have a fitted effect of over 55% in size. As to conditions: Gynecologic cancer cell panel viability, ATPlite luminescence, 48 h; series mostly up to 57.5 µM. Summed up:
(§2)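 Cells, 1,000 per well, plated 16 h, then exposed 48 h at 37 C to compounds. Viability by ATPlite luminescence after 15 min at room temperature.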

Test [7] relates to CASKI. The description is as above. Conditions: Gynecologic cancer cell panel viability, ATPlite luminescence, 48 h; series mostly up to 57.5 µM. Summed up:
as §2

Test [8] deals with Es-2. The description is as above. Conditions: Gynecologic cancer cell panel viability, ATPlite luminescence, 48 h; series mostly up to 57.5 µM. Summed up: as §2
Test [9] concerns HeLa. The description is as above. As to conditions: Gynecologic cancer cell panel viability, ATPlite luminescence, 48 h; series mostly up to 57.5 µM. Summed up:
as §2

For test [10], the system named is Hek293T. Described as above. Conditions: Gynecologic cancer cell panel viability, ATPlite luminescence, 48 h, control line for the selectivity index; series mostly up to 57.5 µM. Summed up:
as §2

For test [11], the system named is JEG-3. The test is described as above. As to conditions: Gynecologic cancer cell panel viability, ATPlite luminescence, 48 h; series mostly up to 57.5 µM. Summed up:
as §2

Test [12] concerns OV90. The description is as above. As to conditions: Gynecologic cancer cell panel viability, ATPlite luminescence, 48 h; series mostly up to 57.5 µM. Summed up:
as §2

Test [13] deals with PA-1. The description is as above. Conditions: Gynecologic cancer cell panel viability, ATPlite luminescence, 48 h; series mostly up to 57.5 µM. Summed up:
as §2

The subject of test [14] is SKOV3. Described as above. As to conditions: Gynecologic cancer cell panel viability, ATPlite luminescence, 48 h; series mostly up to 57.5 µM. Summed up: as §2
Test [15] relates to Tov-21-G. Described as above. As to conditions: Gynecologic cancer cell panel viability, ATPlite luminescence, 48 h; series mostly up to 57.5 µM. Summed up:
as §2

The subject of test [16] is Tov112D. Described as above. As to conditions: Gynecologic cancer cell panel viability, ATPlite luminescence, 48 h; series mostly up to 57.5 µM. Summed up: as §2
A short description of test [17]: Drug repurposing screens with cells derived from glioblastoma tumor samples (AID 1345199). Further: nearly all actives have a fitted effect of over 40% in size. As to conditions: GBM patient neurospheres viability, ATP luminescence, 48 h. Summed up:
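Four patient lines of CD133+ GBM neurospheres were screened at several concentrations; hits were retested in those lines plus three slower-growing GBM lines, using 48-hour treatment and ATP-based viability.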

In test [18] the test system is CAOV3. Kind of test: Primary qHTS to identify gynecologic anti-cancer compounds using libraries of approved drugs and bioactive compounds (AID 1345084). Further: nearly all actives have a fitted effect of over 55% in size. As to conditions: Gynecologic cancer cell panel viability, ATPlite luminescence, 48 h; series mostly up to 57.5 µM. Summed up: as §2
The subject of test [19] is MKL-1. Kind of test: qHTS assay to identify novel small-molecules to repurpose for Merkel cell carcinoma treatment (AID 1296009). Further: nearly all actives have a fitted effect of over 60% in size. Conditions: MCC and control cell lines, CellTiter-Glo viability, 72 h; series mostly up to 46 µM. Summed up:
as §1

[20] abbreviates: at 45.9 µM (top of the series), tumour line B.
Where [21] appears, read: at 45.9 µM (top of the series), tumour line D.
Setting [22] is: at 46.1 µM (top of the series), tumour line C.
On the % scale 0 is the no-effect control and ±100 the full control effect; potency means the concentration at half of the fitted maximal effect.

As for `CCOC(=O)C1=C(C)NC(C)=C(C(=O)OC)C1c1cccc([N+](=O)[O-])c1` (stereo not given), the Potency entry in test [1], in test [2], in test [3], in test [4], in [5] and in [6] was “inactive” throughout. Also, the Potency result in test [7], in test [8], in [9], in test [10], in test [11] and in test [12] was “inactive” in each case. For the same compound, the Potency entry in test [13], in test [14], in test [15] and in [16] was “inactive” in each case. For the same compound, the values for the activity, negative = cell killing in [17] (setting [20]), in [17] (setting [21]) and in test [17] (setting [22]) were 3.31%, -28.4% and -23.9%, respectively. The Potency in test [17] (tumour line A) is 11.2 µM (active).

With `O=C1CC2(CCCC2)CC(=O)N1CCCCN1CCN(c2ncccn2)CC1`, the Potency result in test [1], in [2], in test [3], in test [4], in test [5] and in test [6] was “inactive” throughout. Moreover, the Potency entry in test [7], in [8], in [9], in test [10], in test [11] and in test [12] was “inactive” in each case. The Potency result in test [13], in test [14], in test [15] and in test [16] was “inactive” throughout. Moreover, the activity, negative = cell killing in [17] (setting [20]) was -25.4%; in test [17] (setting [22]), -16.7%. In addition, the Potency in test [17] (tumour line A) was 5.01 µM (active).

For `CN(C(=O)CCCOc1ccc2[nH]c(=O)ccc2c1)C1CCCCC1`, the Potency result in [1], in [2], in test [3], in test [4], in [5] and in test [6] was “inactive” in each case. In addition, the Potency result in test [18], in test [7], in test [8], in test [9], in [10] and in test [11] was “inactive” throughout. The Potency entry in test [12], in test [15] and in test [16] was “inactive” throughout. The activity, negative = cell killing in test [17] (setting [20]) was -16.8%. Besides, the Potency in [17] (tumour line A) is 11.2 µM (active).

As to `CC(C)(C)c1ccc(C(=O)CCCN2CCC(OC(c3ccccc3)c3ccccc3)CC2)cc1`, the Potency in test [3] was 7.5 µM (active); in test [5], 15 µM (active); in test [18], 28.2 µM (active); in test [17] (tumour line A), 2.51 µM (active); in test [17] (tumour line B) it was 25.1 µM (active); in [17] (tumour line D) it was 5.01 µM (active). For the same compound, the Potency result in [6], in test [7], in test [8], in test [9], in test [11] and in test [15] was “inactive” throughout. Also, in test [16], the Potency result is “inactive”. The activity, negative = cell killing in test [17] (setting [22]) is -18.9%.

As for `CCc1cccc(N(C)C(N)=Nc2cccc3ccccc23)c1`, the Potency entry in test [2], in test [19], in test [4], in [6], in [18] and in [7] was “inactive” in each case. The Potency result in test [8], in [9], in test [10], in test [11] and in [15] was “inactive” throughout.

On to `O=C(CCNNC(=O)c1ccncc1)NCc1ccccc1`, for which the Potency result in [1], in [2], in test [3], in test [4], in test [6] and in test [18] was “inactive” throughout. Besides, the Potency result in [7], in test [8], in test [10], in test [11], in [12] and in [13] was “inactive” each time. In addition, the Potency result in test [14], in [15] and in test [16] was “inactive” each time. The activity, negative = cell killing was -4.66% in test [17] (setting [20]); -5.12% in test [17] (setting [21]); -24.8% in test [17] (at 46 µM (top of the series), tumour line A); 1.75% in test [17] (setting [22]).

In the case of `CC[N+](C)(C)c1cccc(O)c1`, the Potency entry in test [6], in test [18], in test [7], in test [8], in [10] and in test [11] was “inactive” in each case. Moreover, the Potency result in [12], in test [13], in test [14], in [15] and in [16] was “inactive” each time. Also, the activity, negative = cell killing in test [17] (at 20 µM (top of the series), tumour line C) was -0.675%; in [17] (at 21.2 µM (top of the series), tumour line B), -16.9%; in test [17] (at 21.2 µM (top of the series), tumour line D), -14.7%; in [17] (at 21.3 µM (top of the series), tumour line A), -22.7%.
